# PubChem BioAssay (Tox21)
# Results filed as inconclusive are left out. Values without a mark were called inactive. Active and inactive are the calls of the source. Calls come from the whole dose curve; as a rule, active = well fitted inhibition curve with a large enough effect in the repeat runs; inconclusive = weak or mixed curves; inactive = flat fitted curve, though single readings scatter.
# Molecular target: Voltage-gated inwardly rectifying potassium channel KCNH2 (Homo sapiens) (UniProt Q12809)
# Sequence (Q12809 whole entry, looked up): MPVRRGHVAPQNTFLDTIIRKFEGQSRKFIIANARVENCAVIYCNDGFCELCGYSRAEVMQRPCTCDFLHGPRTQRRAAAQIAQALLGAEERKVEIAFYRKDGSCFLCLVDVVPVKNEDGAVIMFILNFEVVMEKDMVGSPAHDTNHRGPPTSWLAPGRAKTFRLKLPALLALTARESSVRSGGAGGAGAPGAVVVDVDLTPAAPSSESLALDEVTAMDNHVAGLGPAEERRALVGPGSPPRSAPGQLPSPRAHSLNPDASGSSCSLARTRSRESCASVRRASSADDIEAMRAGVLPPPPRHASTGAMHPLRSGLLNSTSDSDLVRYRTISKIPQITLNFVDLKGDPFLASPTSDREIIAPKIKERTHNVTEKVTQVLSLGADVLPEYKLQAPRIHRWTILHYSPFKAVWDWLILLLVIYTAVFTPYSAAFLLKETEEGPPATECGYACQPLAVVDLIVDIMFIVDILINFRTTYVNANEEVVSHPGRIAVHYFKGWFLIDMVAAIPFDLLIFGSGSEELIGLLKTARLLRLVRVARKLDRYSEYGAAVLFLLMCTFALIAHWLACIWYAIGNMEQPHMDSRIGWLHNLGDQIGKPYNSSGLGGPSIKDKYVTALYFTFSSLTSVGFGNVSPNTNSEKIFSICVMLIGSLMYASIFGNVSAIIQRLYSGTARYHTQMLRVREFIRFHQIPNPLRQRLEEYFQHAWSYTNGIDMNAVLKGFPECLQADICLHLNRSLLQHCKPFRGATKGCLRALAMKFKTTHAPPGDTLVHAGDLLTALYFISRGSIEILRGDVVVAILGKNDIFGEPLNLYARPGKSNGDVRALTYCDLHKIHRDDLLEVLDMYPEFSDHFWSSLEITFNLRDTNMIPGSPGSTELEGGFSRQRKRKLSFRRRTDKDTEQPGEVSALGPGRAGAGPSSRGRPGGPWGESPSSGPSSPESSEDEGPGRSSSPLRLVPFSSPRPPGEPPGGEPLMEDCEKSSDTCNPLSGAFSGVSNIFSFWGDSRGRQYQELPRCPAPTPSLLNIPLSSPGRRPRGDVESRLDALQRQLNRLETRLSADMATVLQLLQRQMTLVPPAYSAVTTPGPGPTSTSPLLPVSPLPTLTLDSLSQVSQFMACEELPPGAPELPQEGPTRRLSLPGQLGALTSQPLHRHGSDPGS
# Test: Human Ether-a-go-go-Related Gene (hERG) channel small molecule antagonists: fluorescence cell-based qHTS assay (AID 1671200); note: nearly all actives have a fitted effect of over 50% in size;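 for activity change, negative = inhibition: hERG-expressing U2OS cells given a thallium stimulus after FluxOR II dye loading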
# Settings: hERG-U2OS cells, FluxOR thallium flux fluorescence; series mostly up to 76.8 µM; activity change, negative = inhibition: at the top concentration
# How it was run: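 hERG-U2OS cells plated overnight at 37 C, loaded with FluxOR II dye 1 h at RT in dark; after 10 min, thallium stimulus added. Fluorescence (480/540 nm) read kinetically for 2 min at 1 s intervals.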
# % is set by controls: 0 for no effect and ±100 for the full control effect; potency is the fitted concentration of half-maximal effect.
Compound,"activity change, negative = inhibition",Potency
Cn1c(=O)c2c(ncn2CC(O)CO)n(C)c1=O (stereo not drawn),2.29% [at 35.3 µM],
CCOC(=O)C1=C(C)NC(C)=C(C(=O)OC)C1c1cccc([N+](=O)[O-])c1 (stereo not drawn),-3.23% [at 35.3 µM],
CC(C)(C)C(=O)OCOP(=O)(COCCn1cnc2c(N)ncnc21)OCOC(=O)C(C)(C)C,-1.12% [at 35.3 µM],
NCc1ccccc1,-2.65%,
CCCCCCc1ccc(N)cc1,-4.08%,
CC(C)c1ccccc1C(C)C,-3.11%,
N#Cc1cc2ccccc2c2ccccc12,-13%,
O=C(O)C(c1ccc(Cl)cc1)c1ccc(Cl)cc1,0.982%,
Nc1nc(N)c2nc(CNc3ccc(C(=O)N[C@@H](CCC(=O)O)C(=O)O)cc3)cnc2n1,0.486%,
Nc1nc(N)c(-c2ccccc2)s1,0.0833% [at 35.3 µM],
Cc1cc(CC(=O)O)c(C)n1-c1ccc(Cl)cc1,1.81% [at 35.3 µM],
CC(=O)O[C@H]1C[C@@H]2CC[C@@H]3[C@H](CC[C@@]4(C)[C@H]3C[C@H]([N+]3(C)CCCCC3)[C@@H]4OC(C)=O)[C@@]2(C)C[C@@H]1N1CCCCC1,-0.206% [at 35.3 µM],
CCOc1ccc2[nH]cc(C(=O)NCc3ccccc3)c(=O)c2n1,-1.34%,
O=C(Nc1ccccc1)OCC(CN1CCCCC1)OC(=O)Nc1ccccc1 (stereo not drawn),,6.01 µM (active)
Cc1ccc2c(ccc3ccccc32)c1,-13.4%,
Cc1c(Cn2ccnc2)c2ccccc2n1CCC(=O)O,0.458% [at 35.3 µM],
C=CC[N+]1([C@H]2C[C@H]3[C@@H]4CC[C@H]5C[C@H](OC(C)=O)[C@@H](N6CCCCC6)C[C@]5(C)[C@H]4CC[C@]3(C)[C@H]2OC(=O)CC)CCCCC1,0.373% [at 35.3 µM],
CCCC[C@H]1CN(CC2CCOCC2)C(=O)OC12CCN(C1(C)CCN(C(=O)c3c(C)ncnc3C)CC1)CC2,,12.2 µM (active)
